We go through 40 sequences from the supplement of paper PMC10681739.

The target in this assay is T1, ETS1 (UniProt P14921).
T1 sequence: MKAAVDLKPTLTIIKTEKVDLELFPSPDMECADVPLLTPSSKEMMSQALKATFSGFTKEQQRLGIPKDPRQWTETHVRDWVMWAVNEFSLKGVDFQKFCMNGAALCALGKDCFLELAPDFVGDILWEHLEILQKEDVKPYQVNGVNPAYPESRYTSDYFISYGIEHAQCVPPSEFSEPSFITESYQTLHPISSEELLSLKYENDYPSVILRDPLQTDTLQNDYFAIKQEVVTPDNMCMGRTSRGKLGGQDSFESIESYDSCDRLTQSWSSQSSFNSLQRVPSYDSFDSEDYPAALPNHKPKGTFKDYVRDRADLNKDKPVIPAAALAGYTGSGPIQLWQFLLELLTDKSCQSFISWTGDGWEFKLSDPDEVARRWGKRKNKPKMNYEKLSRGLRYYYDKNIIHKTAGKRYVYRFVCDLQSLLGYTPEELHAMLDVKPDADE
The assay can be described thus: ETS1 binding intensity (PBM fluorescence), ETS1 alone (arbitrary fluorescence units); higher = stronger binding. As to conditions: ETS1 concentration 1 nM; RUNX1 concentration 0 nM. The procedure: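 Cooperative genomic-context PBM: 36-bp genomic probes with neighbouring ETS1 and RUNX1 sites, double-stranded on Agilent 4x180k arrays. Full-length recombinant human ETS1 (1 nM) was incubated alone or with RUNX1 (25 nM) and detected with anti-ETS1 antibody plus Alexa488 secondary. Value is the median fluorescence intensity over 4 replicate spots; the ETS1+RUNX1 data were normalised to the ETS1-only data using probes without RUNX1 sites. The 36-bp variable region sits on the array probe with constant linker/primer flanks that are not printed.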
With AACTAGAGCGTCATTTCCTGTGGGTACAAGTCCAGT, the ETS1 binding intensity amounted to 1640. With ACGCCGCGCATCCGCGCTTTACGGCGGCCGCAAAAT, the ETS1 binding intensity came out at 405. The result for TTCTTAGCAGAGGAAGCTGTTTGCGGGGAAAAAGGG reads 1120. The figure for CTGCAGATGCATTTCCTTTTTGTGGTAGCAAGCGTG is 570; for AGGAGTGAGGAAGTGAGGCTGGCCTTGTGGGTGTGG it is 644. In turn, AACACCTCACACTTCCTGCCCACAAGATAAGAGCCT returned an ETS1 binding intensity of 895. As for GAAAGACAGGATGTGGGATAGATCTCAACCACCTTT, the ETS1 binding intensity came to 2590. The result for ACTCCAGAGGAAGTGGCAAGACGAGCGCGGTAACGG reads 1080. The result for GCTGTCCGTTTCCGAGATGTTAATGCGGGATCTTGC reads 473. On to GTGGCCTCTTCAACAGGAAACCACAATATTTTTGTT, for which the ETS1 binding intensity stood at 4610. The result for CACCTGGCCCGGACGGCTGCGGTCTGGAGGGCTGTC reads 386; that for TTCGGATTCCCGGAAGAACCCGCAGCAGCTCCCAGG, 792; that for CTAAACCGGAAGCCGCCCCTCTGACCGCTCTAAAAC, 5350.

In the case of ACGTAGACAGGAAAGTAATGTGGTTCAGGACTGAGT, the ETS1 binding intensity is 746. The result for AGATGGTGTGGCCGGATGGGGACCACATTGAAGAGA reads 1090; that for GGCCGGGGGCAGGAAGCTGCGGCGCTGGCTCCCCCC, 2510. The figure for AGTTGGTTCCTTCCGGTGGGTTTGTGGGCTTGGGGT is 1400; for ACGACGTCCCGGAAGTGCTGCGGCAATGTTGCTCTT it is 5570. The result for TGTCGTACATTTCCGCCTTGTGGGCACAATCTGATT reads 965. In the case of CTGTCATCTTCCTGACAGCACGCCCACAAAGGACCA, the ETS1 binding intensity turned out to be 482. TACCAACAGGAATCTTTGGGGTCTAAACCGCAAACA showed an ETS1 binding intensity of 481. TCACTCCTCTTCCTTCCTGCCACCCACAGGGTCAGC: the ETS1 binding intensity came to 532. Turning to TAAGAAAAACAGTCATCCTGCGGTTTCCATTTGTGA, the ETS1 binding intensity turned out to be 351. The figure for CTTCCTTCCCTTCCTTCTGCTCCCTCCCACAGCCGC is 519; for GGAGCAGGAAGCGTCGCCGGGGGGCCCACAAGGGTA it is 528; for GGAGGAAGGCAGGAAAGAAAGAGGTGGTTTCGGCAC it is 605. The figure for ATCACTTGTTTCCGCCAGCAAACCACAGGTCCCCAG is 417; for GTACGCTCTTCACTTCCCGTACCCGCGCCCGGCAGG it is 609.

The sequence ACACTGAGCTGAACGGAAATGTGGTTCTCACCTCAT gave an ETS1 binding intensity of 2670. The result for CCAACACGGATACAAAAAATATCTCTCTACCACACT reads 476.

With TTCTTCCCCCTTCCGGTCGCTGAGTGGTTGAGGCCG, the ETS1 binding intensity stood at 4140. The result for GAGGCCGAAAGGAAGTTTGAGGTTAAGCACAAGATG reads 975. Turning to CTCTAGAGGCTTCCTGCCCAACCACCAAGAAAAAGC, the ETS1 binding intensity came to 598.

With CCAGCCGGAAGCCCCGCCCCCTAGAGGCACCGCGGA, the ETS1 binding intensity was 1010. As for CAGTGGCTAAGGATCCGGTGTTGCGGTGATACATGA, the ETS1 binding intensity was determined as 430. CTGTGGCCTAGAAGCTTCCTGCCGCAGCTCTGAGGA had an ETS1 binding intensity of 534. The result for ACCACCCCCCGTTTCCTCCGAAGTGGTTGGTGCCTT reads 590; that for CACCTGCCTTGCTTCCTGCGGTGCAACCAGCGGGAG, 444. In the case of TGGGGAGCAGGAAGCTGGGGGCGGTTGTGGAGGGAC, the ETS1 binding intensity amounted to 1130.

As for GCAGGGGCCCATTTCCTGCCACAAGCCCACACAGGA, the ETS1 binding intensity is 1390.
